Hit rate of the full screen: of about 69,000 compounds, about 8,600 (12%) showed an effect of 50% or more. The entries come from a sample that favours strong results as a whole.
Each compound was assayed on Plasmodium berghei (assay: Screen against P. berghei liver stage (PbLuc), transformed with Luciferase, at 10uM). Settings: tested at 10 uM.
Type: functional, HepG2
In the case of CC(C)N(C)Cc1cnc2n1CCN(Cc1cccc(F)c1)C2, the INHIBITION is reported as -22.1%.
Cc1ncccc1C(=O)NCc1ccccc1CN(C)Cc1ccco1 gave an INHIBITION of 67.3%.
CNC(=O)Cc1n[nH]c(-c2cncc(Br)c2)n1 showed an INHIBITION of -6.61%.
COc1ccc(C[C@H]2CN(C(=O)c3cnoc3)CC[C@@H]2OC)cc1 gave an INHIBITION of -50.4%.
CC(=O)Nc1cccc(OCCNC(=O)N(C)Cc2ccncc2)c1 was tested, and the INHIBITION was 57.7%.
O=C(CC1CC1)N1Cc2nccn2CC(COc2cccnc2)C1 (stereo not given) was tested, and the INHIBITION was 13.5%.
Compound Cc1nnc(SCC(=O)Nc2csc3nc(=O)c(C)nn23)s1 has an INHIBITION of 36.3%.
With Cc1nc(CN2CCN(C(=O)CCc3nc(C(C)(C)C)no3)CC2)cs1 the INHIBITION was 30.8%.
In the case of Cc1cccc(C2(O)CCN(Cc3ccccc3N3CCCC3)CC2)c1, the INHIBITION is reported as 61%.
For CCc1cnc(CNC(=O)N2CCCC(c3ncc[nH]3)C2)s1 (stereo not given), the INHIBITION was 40.6%.
In the case of O=C(c1cncs1)N1CCOCC(Cc2ccncn2)C1 (stereo not given), the INHIBITION is reported as 11.235%.
O=S(=O)(NCC(O)c1ccc(C(F)(F)F)cc1)C1CC1 (stereo not given) gave an INHIBITION of 72.2%.
Cn1cc(C2COC3(CCN(C(=O)c4cnccn4)CC3)C2)cn1 (stereo not given) was tested, and the INHIBITION was 39.2%.
COCC(C)NCc1ccc2[nH]c(C)c(C)c2c1 (stereo not given) showed an INHIBITION of 2.9%.
CC(C)N1CCN(C)CC1c1nnc2ccc(C(=O)N3CCCC3)cn12 (stereo not given) showed an INHIBITION of 82.8%.
With O=C(CN1CCOC(Cn2cncn2)C1)NC(C1CC1)C1CC1 (stereo not given) the INHIBITION was 23.9%.
CSc1[nH]nc(NC(=O)c2cccs2)c1C#N was tested, and the INHIBITION was 24.2%.
Compound CCC1CCCCCN1C(=O)c1nnc2ccccc2c1N (stereo not given) has an INHIBITION of 40.3%.
With Cc1nsc(N2CCCN(C(=O)CCc3ccsc3)CC2)n1 the INHIBITION was 15.7%.
CN(C)CC1CN(Cc2ccc(F)cc2)Cc2nccn2C1 (stereo not given) was tested, and the INHIBITION was 24.1%.
Cc1ncsc1C(=O)NC1CCN(CCCC#N)CC1 showed an INHIBITION of 33.7%.
Compound Fc1cccc(CN2C[C@@H]3CN(Cc4ccccn4)C[C@@H]3C2)c1 has an INHIBITION of 18.6%.
In the case of CC(C)(C)CC(=O)N1CCCC2(CC(C(=O)Nc3ccccc3)=NO2)C1 (stereo not given), the INHIBITION is reported as -32%.
CN(Cc1ccccc1)c1cnn(CC2CCCCO2)c(=O)c1 (stereo not given) showed an INHIBITION of 28.2%.
For CC(C)c1csc(C2CCCN(C(=O)c3ncccn3)C2)n1 (stereo not given), the INHIBITION was 31.9%.
With CNCC(=O)Nc1cccc(-c2cnc(NCCO)nc2)c1 the INHIBITION was 23.4%.
Cc1cc(N(C)Cc2cc(C(C)(C)C)n[nH]2)nc(-c2cccnc2)n1 was tested, and the INHIBITION was 76.5%.
Work on CC(C)Oc1cccc(F)c1C(C(=O)O)N1CCCN(C)CC1 (stereo not given) yielded an INHIBITION of 28.2%.
COc1ccc(CNCC2CCN(c3ccccc3OC)C2)cc1O (stereo not given) gave an INHIBITION of -29.1%.
O=C(Cc1cn2ccccc2n1)N1CCCC(n2ccnc2)C1 (stereo not given) showed an INHIBITION of -43.6%.
CC(OCC1CC1)C(=O)N1CCCN(Cc2cscn2)CC1 (stereo not given) was tested, and the INHIBITION was 11.67%.
Compound Cn1cc(N2C(=O)CC[C@@H]3[C@H]2CCN3Cc2cccc(C#N)c2)cn1 has an INHIBITION of -24.1%.
In the case of CC1c2ncc(CN3CCN(C)CC3)n2CCN1Cc1ccccn1 (stereo not given), the INHIBITION is reported as 53%.
With CC(C)N1CCC2(CC1)CC(CC(N)=O)c1ccc(F)cc12 (stereo not given) the INHIBITION was 58.7%.
In the case of CC(O)CN1CCN(C(=O)c2cnn(-c3ccccc3Cl)c2)CC1 (stereo not given), the INHIBITION is reported as 32%.
Compound COc1ccc(C2CCCN2C(=O)c2cc(C(C)C)on2)cc1 (stereo not given) has an INHIBITION of -75.1%.
With O=C(CC1CC1)N1CCn2cc(Cn3cccn3)nc2C1 the INHIBITION was 42.7%.
Cc1noc(C)c1C(=O)N1CCCC1c1c(C)nn(C)c1C (stereo not given) was tested, and the INHIBITION was -50.5%.
CNc1ncc(CN(C)Cc2cc(O)c3cc(F)ccc3n2)cn1 showed an INHIBITION of 40.9%.
For Cc1ccc(F)c(S(=O)(=O)Nc2cn(C)cc(Br)c2=O)c1, the INHIBITION was 8.53%.
Compound CS(=O)(=O)N1CC[C@H]2O[C@H](C(=O)NCc3cccnc3)CC[C@H]21 has an INHIBITION of 11.4%.
Compound Cn1ccnc1C(=O)N1C[C@@H]2CCN(c3cnccn3)C[C@@H]2C1 has an INHIBITION of 31.2%.
Work on CC(=O)N1CCN(C(=O)CCCc2nc(C(C)C)no2)CC1 yielded an INHIBITION of -8.61%.
CN1CC2(CCN(Cc3ncc[nH]3)CC2)CC1=O gave an INHIBITION of 53.7%.
With O=C(Cc1cccc(F)c1)NCCNS(=O)(=O)C1CCCC1 the INHIBITION was 25.3%.
For O=C(c1cccnc1)N1CCOC(CCCc2ccccc2)C1 (stereo not given), the INHIBITION was 60.9%.
CCOC(=O)N1CC(=O)N(Cc2cccc(OC)c2OC)CC(O)C1 (stereo not given) gave an INHIBITION of 0.284%.
With Cc1ncc(CNC(=O)NCc2c(F)cccc2OC(F)F)s1 the INHIBITION was 10.7%.
Compound CSc1nc2ccsc2c(=O)n1CC(=O)N(C)C1CCCCC1 has an INHIBITION of 26.6%.
Cn1cc(-c2ncc3c(c2C(=O)O)CCN(CC2CC2)C3)cn1 gave an INHIBITION of 46.6%.
O=C(NC1CCCC1)C1Cc2nc(-c3ccsc3)sc2N1CC1CC1 (stereo not given) gave an INHIBITION of -2.35%.
With O=C(Nc1c(N2CCCC2)cccc1N1CCCC1)c1ccccn1 the INHIBITION was 55.4%.
COc1ccccc1OCCNc1snc(Cl)c1C#N showed an INHIBITION of 68.1%.
With O=C(NC1CC1)[C@@H]1C[C@@H]2CCN(Cc3ccoc3)C[C@@H]2O1 the INHIBITION was 49.4%.
Cc1cccc(C(CNC(=O)NCc2cc[nH]n2)N2CCOCC2)c1 (stereo not given) gave an INHIBITION of 35.95%.
In the case of Cc1cccnc1NC(=O)C1CCCN1Cc1ccccc1 (stereo not given), the INHIBITION is reported as -10.4%.
Compound CCc1ccc(CN2CCC(CNC(=O)c3ccc(C)nc3)C2)nc1 (stereo not given) has an INHIBITION of -16.8%.
For O=C(NCc1ccco1)c1[nH]nc2c1CS(=O)(=O)CC2, the INHIBITION was 48.2%.
COc1ccc(CN2CC(O)CN(C(=O)OCC(C)(C)C)CC2=O)cc1 (stereo not given) showed an INHIBITION of -15.6%.
With O=C(C[S+]([O-])Cc1c(Cl)cccc1Cl)N1CCc2sccc2C1 (stereo not given) the INHIBITION was 50.5%.
With CCc1nc2c(N3CCCC(c4nccn4CCOC)C3)ncnc2o1 (stereo not given) the INHIBITION was 29.1%.
Oc1cc(C2CCCCN2C2CCCC2)nc(-c2cccnc2)n1 (stereo not given) showed an INHIBITION of 15.5%.
In the case of CO[C@@H]1CC[C@H]2[C@H]1OCCN2S(=O)(=O)C1CC1, the INHIBITION is reported as -15.2%.
In the case of COc1cc(N2CCC3(C2)CN(c2cccnc2)C(=O)CN3C)ncn1 (stereo not given), the INHIBITION is reported as 30.3%.
O=C(c1ccc(O)cc1)N1C[C@@H]2CCN(c3cccnc3)C[C@@H]2C1 showed an INHIBITION of 46.2%.
Compound CCNc1cc2c(nn1)CCN(C(=O)Cc1ccc(C)nc1)C2 has an INHIBITION of -42.1%.
CCc1noc(-c2cccc(NC(=O)C(C)(C)C)c2)n1 gave an INHIBITION of 32.5%.
For O=C(c1ccc(-n2cccn2)nc1)N1CCCC(n2cccn2)C1 (stereo not given), the INHIBITION was 26.45%.
Compound O=C(CCn1cccn1)N1C[C@H]2CC[C@@H](C1)N(Cc1ccccn1)C2=O has an INHIBITION of 8.47%.
Work on CC(=O)N1CCN(C(C)C)CC(COc2ccccc2)C1 (stereo not given) yielded an INHIBITION of -6.92%.
With CN(Cc1cccc2cccnc12)C1CCS(=O)(=O)C1 (stereo not given) the INHIBITION was 36%.
c1ccc(-c2cc(CN3CCC(c4ccn[nH]4)CC3)on2)cc1 showed an INHIBITION of 73.5%.
For COCC(=O)N1CCc2nc(C(=O)N(C)C)sc2CC1, the INHIBITION was -6.46%.
Work on O=C(c1cccc(-c2ncc[nH]2)c1)N1CC[C@H](CO)[C@@H](O)C1 yielded an INHIBITION of -12.1%.
Cc1nn(C)c(C)c1CN(C)C(=O)c1cc(C(F)(F)F)n(C)n1 gave an INHIBITION of 42.45%.
COC(=O)c1ccc(N2CCN(C(=O)c3cccnc3)C(C)C2)cc1 (stereo not given) gave an INHIBITION of 81.1%.
Cn1cccc1C(=O)N1CCCC2(CCCN2Cc2cccnc2)C1 (stereo not given) showed an INHIBITION of 56.9%.
With Cc1noc([C@@]23CCO[C@@H]2CCN(C(=O)c2ccsc2)C3)n1 the INHIBITION was -15.3%.
Cc1nc(C)n(CC2CCCN(CCOc3ccc(F)cc3)C2)n1 (stereo not given) gave an INHIBITION of 4.52%.
CCc1ncc2c(n1)CN(Cc1nnc(C(C)C)o1)CC2 gave an INHIBITION of 30.3%.
Compound CC(C)Oc1ccc2c(NC(=O)CN(C)C)nn(CC(F)(F)F)c2c1 has an INHIBITION of 42.3%.
With CCC(CC)C(=O)N(C)CC(=O)Nc1ccc(Br)cn1 the INHIBITION was 21.5%.
In the case of O=C(c1ccsc1)N1CC[C@@H](N2CCOCC2)[C@@H]1Cc1ccccc1, the INHIBITION is reported as -2.72%.
c1cnc(N2CC3(CCN(CC4CCOC4)CC3)c3ccccc32)nc1 (stereo not given) was tested, and the INHIBITION was 18.7%.
With CN(Cc1cncnc1)[C@H]1CN(C(=O)c2ccc[nH]2)[C@@H]2CCCO[C@@H]21 the INHIBITION was 58.4%.
With Cc1cccc2c1cnn2CCCNC(=O)c1ccnn1C the INHIBITION was 35%.
O=C(c1cccnc1)N1CCn2cc(CN3CCCC3)nc2C1 gave an INHIBITION of 31.1%.
FC1(F)CCN(Cc2ccncc2)CC12CCN(Cc1ccccn1)C2 (stereo not given) was tested, and the INHIBITION was 48.9%.
CC(=O)Nc1ccc(Oc2cc(C)nc(C3CCNCC3)c2)cc1 was tested, and the INHIBITION was 19.15%.
In the case of O=C(CS(=O)(=O)Cc1ccccc1)NC1CCCCNC1=O (stereo not given), the INHIBITION is reported as 5.7%.
O=C(CC1CCCC1)N1CCC2(CCN2Cc2ccc(F)cc2)C1 (stereo not given) was tested, and the INHIBITION was -43%.
Compound Cn1ccc(CN2CCC(CN3CCOCC3)CC2)cc1=O has an INHIBITION of 31.3%.
Cc1nn(Cc2ccc(F)cc2)c2[nH]nc(N)c12 showed an INHIBITION of 78.2%.
For CCc1csc(C2CCCN(C(=O)c3ccco3)C2)n1 (stereo not given), the INHIBITION was 19.6%.
Cc1nc(COCC2CN(C(=O)N(C)C)Cc3nccn3C2)cs1 (stereo not given) was tested, and the INHIBITION was 45.4%.
For Cc1cnc(N2C[C@@H]3C[C@H](C(=O)N(C)C)[C@H](C2)O3)nc1, the INHIBITION was 17.3%.
With O=C(NCC1CC1)c1c2c(N3CCCC3)ncnc2n2ccccc12 the INHIBITION was 33.4%.
Work on Cc1cccc(CN2CC[C@H]3[C@H]2CCN3C(=O)c2cnn(C)c2)n1 yielded an INHIBITION of -0.554%.
In the case of Cc1nn(C)c2cnn(CC(=O)NCc3ccccc3F)c12, the INHIBITION is reported as 41.6%.
With CCc1nnsc1C(=O)N1CCCC(n2nc(C)nc2C)C1 (stereo not given) the INHIBITION was -10.75%.
Cc1cccc2c(CCNC(=O)NCC[S+](C)[O-])c[nH]c12 (stereo not given) showed an INHIBITION of 26.4%.
Cc1cccc(SC2CCN(C(=O)CCCS(N)(=O)=O)CC2)c1 showed an INHIBITION of 32.8%.
O=C(c1ccccn1)N1CCC2(CCCN(c3nncs3)C2)C1 (stereo not given) showed an INHIBITION of 28.5%.
Fc1ccc(CC2CCN(Cc3cscn3)CC2)cc1 gave an INHIBITION of 68.1%.
CN1CC(C(=O)NC2(c3cccc(F)c3)CCOCC2)CC1=O (stereo not given) showed an INHIBITION of -36%.
With CC(O)CN1CCC(CN(C)CCC(=O)NC2CCCCC2)CC1 (stereo not given) the INHIBITION was 19.7%.
Compound Cc1ccccc1OCC(O)CN1CCC(c2ccn[nH]2)CC1 (stereo not given) has an INHIBITION of -17.6%.
CN(C)c1cccc(C(=O)NCC2(O)CCOCC2)c1 gave an INHIBITION of 58.3%.
With CCN(CC)S(=O)(=O)N1CCCN(CC(=O)NC(C)C)CC1 the INHIBITION was 57.2%.
COc1cc(C(=O)N2CCC3(CC2)Nc2ccccc2NC3=O)ccn1 gave an INHIBITION of 52.1%.

Source: ChEMBL document CHEMBL4513216, “Probing the Open Global Health Chemical Diversity Library for Multistage-Active Starting Points for Next-Generation Antimalarials” (ACS Infect Dis, 2020)
